Bioassay records deposited in PubChem by National Center for Advancing Translational Sciences (NCATS).
Sampled rows, rich in hits. Any-hit rate of the full collection: about 1.5%.
12-LOX inh: blocks human arachidonate 12S-lipoxygenase; purified 12hLO, xylenol orange hydroperoxide absorbance; Potency, µM (highest dose often 108 µM), actives largely listed as inhibitors; 1.1% of 580,000 active; P18054; AID 1671190
Target sequence (P18054 whole entry, looked up): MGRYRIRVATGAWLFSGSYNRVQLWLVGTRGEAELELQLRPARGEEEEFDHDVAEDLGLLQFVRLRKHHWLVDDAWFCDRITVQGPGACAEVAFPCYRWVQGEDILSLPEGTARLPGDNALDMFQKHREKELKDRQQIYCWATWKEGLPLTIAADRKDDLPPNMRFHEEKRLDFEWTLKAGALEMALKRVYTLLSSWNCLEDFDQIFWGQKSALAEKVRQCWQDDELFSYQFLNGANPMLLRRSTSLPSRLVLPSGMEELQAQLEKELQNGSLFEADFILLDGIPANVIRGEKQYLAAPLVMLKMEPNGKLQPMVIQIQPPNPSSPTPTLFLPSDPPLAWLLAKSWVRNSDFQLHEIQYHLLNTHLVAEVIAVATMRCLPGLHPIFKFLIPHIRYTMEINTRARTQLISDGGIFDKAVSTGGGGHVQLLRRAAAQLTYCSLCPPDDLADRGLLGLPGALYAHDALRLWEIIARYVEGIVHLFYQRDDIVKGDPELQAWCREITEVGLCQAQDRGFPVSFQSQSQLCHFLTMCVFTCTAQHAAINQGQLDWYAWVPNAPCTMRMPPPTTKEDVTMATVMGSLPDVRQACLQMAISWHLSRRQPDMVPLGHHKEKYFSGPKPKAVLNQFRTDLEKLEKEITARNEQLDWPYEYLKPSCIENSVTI
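Hydroperoxide product was detected by ferrous iron/xylenol orange as the 573 to 405 nm absorbance ratio. Arachidonic acid at 40 uM (final) was turned over for 30 min at room temperature by 150 nM human 12hLO, pH 7.0 Hepes buffer, after 15 min compound preincubation.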
uPA surface inh: inhibitors of cell surface uPA generation; 0.31% of 330,000 active; cell surface uPA generation assay, qHTS; AID 540303; Potency, µM (top dose mostly 38.3 µM), usual class: inhibitors; active = well fitted inhibition curve with a large enough effect; inconclusive = small, poorly fitted or top-dose-only effect; inactive = no such curve, though single readings can be large or run the other way; tested in mouse RAW 264.7 cells; note: nearly all actives have a fitted effect of over 55% in size
Nrf2 ARE act: activators of Nrf2 (ARE) signaling; 0.31% of 410,000 active; AREc32 ARE-luciferase reporter (MCF7-derived line), luminescence, 24 h; Potency, µM (doses to about 46.1 µM), most hits filed as activators; note: nearly all actives have a fitted effect of over 65% in size
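For detection, Steady-Glo was added and plates sat 30 min at RT; before that, AREc32_Fluc cells grown overnight in OPTI-MEM/5% FBS had been treated with 23 nL compound for 24 hr at 37 deg C.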
a7 integrin act: activators of alpha7 integrin expression for muscular dystrophy | alpha7betagal myoblasts, beta-gal FDG fluorescence, 48 h | Potency, µM (top dose mostly 38.3 µM), actives largely listed as activators | 0.064% of 350,000 active | AID 624291; note: nearly all actives have a fitted effect of over 60% in size
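Alpha7betagal+/- myoblasts (passage 13) were plated 16-24 hr, then exposed to compounds (1:260 dilution of DMSO stock) for 48 hours at 37C. After MPER lysis, β-galactosidase reporter activity was read as FDG fluorescence (ex 480/em 540) after 30 minutes.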
IL2 activator: activators of IL-2. IL-2 activation reporter assay, cell-based qHTS; stimulated with anti-CD3/CD4/CD28 beads; in transgenic mouse T cells. 0.065% of 360,000 active. AID 652025. activation, % (series mostly up to about 46 µM); in the data active = activation above about 50%; inconclusive = mostly about 30% to 49%
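Readout: EGFP and DsRed signals by fluorescent plate cytometry. Unstimulated transgenic mouse T cells received compound 60 min before antibody-bead stimulation, then incubated 18 h at 37 degrees C.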
A number is an active result; 0 = inactive; ? = inconclusive; - = not tested or not shown; ! = a repeat was not active; [ ] = dose if it differs, or a comment. Unless noted, calls come from the whole dose curve; as a rule, active = well fitted curve in the direction sought with a large enough effect; inconclusive = small, poorly fitted or top-dose-only effect, or another doubt; inactive = no such curve, though single readings can be large; an effect the other way counts as inactive or inconclusive.

SMILES	12-LOX inh	uPA surface inh	Nrf2 ARE act	a7 integrin act	IL2 activator
Cc1ccc(S(=O)(=O)N(CC(=O)Nc2cccnc2)c2cccc([N+](=O)[O-])c2)cc1	?	11.2µM	0	0	0
CN(CCO)c1ccc(C=NNc2ccc([N+](=O)[O-])cc2S(=O)(=O)Nc2ccccc2C(=O)O)cc1	40µM	0	0	0	0
c1cncc(CNc2nc(-c3ccc4c(c3)OCO4)nc3ccccc23)c1	0	-	-	-	-
O=C(O)CCc1ccc(-c2ccc(Br)cc2)o1	45µM	0	?	0	0
O=C(Nc1ccc(Br)cc1)c1cc(-c2cccnc2)nc2ccccc12	0	-	-	-	-
Oc1cc(O)cc(/C=C/c2ccc(O)c(O)c2)c1	7.94µM!	7.94µM	0	-	0
O=C(Nc1ccccn1)c1ccc([N+](=O)[O-])o1	-	7.08µM	0	0	0
COc1cccc(Nc2ccnc(-c3nnc(C)n3C3CCCCC3)c2)c1	0	-	-	-	-
N#Cc1ccc2c(c1)OCCO2	8.9µM	-	-	-	-
O=C(Cc1cccc2ccccc12)Nc1cc(Cl)ccc1C(=O)O	17.8µM!	0	0	0	0
COc1cccc(NC(C)c2nc3scc(-c4cccs4)c3c(=O)[nH]2)c1 (configuration not stated)	0	-	-	-	-
O=C(NCCNS(=O)(=O)c1cccc2nonc12)c1cccc2[nH]ccc12	0	-	-	-	-
CCOc1ccccc1NC(=O)Nc1ccc2c(c1)OCO2	0	0	0	0	0
CCCn1nc(C(=O)N2CCN(CC(=O)N3CCCCC3)CC2)c2ccccc2c1=O	0	-	-	-	-
O=C(Nc1cccnc1)C1(F)C(F)(F)C(F)(F)C(F)(F)C(F)(F)C1(F)F	?	0	10µM	0	0
O/N=C1\CCCc2c1nc(-c1ccco1)n2O	0	-	-	-	-
COc1cc(C(=O)N2[C@@H]3CC[C@H]2CC(NC(=O)c2ccncc2)C3)cc(OC)c1OC (some centres not stated)	0	-	-	-	-
COC(=O)c1ccc(S(=O)(=O)N(Cc2ccc(C(=O)NC3CC3)cc2)C2CC2)cc1	0	-	-	-	-
Nc1ccc2c(c1)Cc1c(F)cccc1-2	-	0	10µM	0	0
COc1ccc(-c2cc(C(=O)NC3CCNCC3)c3c(C)nn(-c4ccccc4)c3n2)cc1	25µM	-	-	-	-
COc1ccc(-c2nn(Cc3nc(-c4ccccc4Br)no3)c(=O)c3ccccc23)cc1	0	-	-	-	-
COc1ccc(S(=O)(=O)N(c2onc(C)c2Cl)S(=O)(=O)c2ccc(OC)c(OC)c2)cc1OC	18µM	0	0	0	0
Cc1ccc(S(=O)(=O)N2CCC(C(=O)OC(C)C(=O)N3CCOCC3)CC2)cc1 (configuration not stated)	0	0	0	0	0
Cc1[nH]n(-c2ccccc2)c(=O)c1C=NCCc1ccccc1	0	0	0	0	0
CC(C)CN1C(=O)c2cccn2CC1CNC(=O)c1cccc(F)c1 (configuration not stated)	0	-	-	-	-
SMILES	12-LOX inh	uPA surface inh	Nrf2 ARE act	a7 integrin act	IL2 activator
Cc1[nH]n(-c2ccccc2)c(=O)c1/C=N/NC(=O)c1cccc(F)c1	35µM	?	0	0	0
Cc1ccc(OC2(C(=O)N3CCCC3c3nccs3)CCNCC2)cc1 (configuration not stated)	18µM	-	-	-	-
CCOC(=O)Cn1cc(/C=C/[N+](=O)[O-])c2ccccc21	?	10µM	0	0	0
COc1ccc(-c2ocnc2C(=O)Nc2ccccc2Cl)cc1	0	-	-	-	-
O=C1c2ccccc2NC(c2ccc(-c3ccc(F)cc3)o2)N1O (configuration not stated)	39.8µM	0	0	-	0
O=C(CCl)Nc1cccc2ncccc12	0	0	?	0	0
COc1cccc(Nc2nc(-c3ccccc3)cs2)c1	1µM	-	-	-	-
CC(OC(=O)Cc1n[nH]c(=O)c2ccccc12)C(=O)NC(N)=O (configuration not stated)	0	-	-	-	-
O=C(Nc1cc2c(cc1Br)OCCO2)c1cccs1	0	0	13µM	0	0
O=C1C2CCCCN2C(=O)N1CCN1CCN(c2cccc(Cl)c2)CC1 (configuration not stated)	0	0	0	0	0
Cc1nc2c(-c3ccc(F)cc3)cnn2c(N)c1-c1ccccc1	0	3.2µM	0	0	0
CCN(CC)CCN(C(=O)c1ccc2c(c1)OCCO2)c1nc2c(Cl)cccc2s1	35µM	0	0	0	0
O=C(N/N=C/C(Br)=C/c1ccccc1)c1ccccc1F	0	0	12.6µM	0	0
CC1CCCCC12NC(=S)N(c1ccccc1)N2 (configuration not stated)	5µM	0	0	0	0
C#CCN(C[C@@H]1[C@@H](OC(=O)Nc2cccs2)[C@@H](OC(=O)Nc2cccs2)Cn2c(=O)n(CCCCCC)c(=O)n21)S(=O)(=O)c1ccc(C)cc1	10µM	-	0	0	0
Cc1ccc(S(=O)(=O)NN(Cc2ccccc2)Cc2ccccc2)cc1	15.8µM	-	0	0	0
O=C(c1ccc(C(F)(F)F)cc1)N1CCC2(CC1)COc1ccccc1NC2=O	0	-	-	-	-
CN(C)c1ccc(C=c2c3ccccc3n3c2c2ccccc2[n+]3C)cc1	5.01µM	0	0	0	0
CCCN(CC1CCOC1)C(=O)Nc1cccc(Br)c1 (configuration not stated)	0	-	-	-	-
COC(=O)c1ccc(CSc2n[nH]c(=S)s2)o1	16µM	0	0	0	0
Cc1nc2cc(NS(=O)(=O)c3cc(F)ccc3F)ccc2o1	0	-	-	-	-
COC(=O)c1ccsc1NC(=O)CS(=O)(=O)c1ccccc1	0	0	0	0	0
Cc1ccc(-c2cc(C(=O)O)c3cc(Cl)ccc3n2)o1	7.94µM!	-	-	-	-
Cc1cc(C(=O)N2CCC(c3nnc(Cn4ccnc4)n3C)CC2)on1	0	-	-	-	-
CC(C(=O)Nc1cc([N+](=O)[O-])ccc1Cl)N1CCN(c2ccc(O)cc2)CC1 (configuration not stated)	?	0	0	0	0
SMILES	12-LOX inh	uPA surface inh	Nrf2 ARE act	a7 integrin act	IL2 activator
COc1ccc(-c2cc(C(=O)NC3CC3)c3c(C)nn(-c4ccccc4)c3n2)cc1	0[6.33 µM]	-	-	-	-
COC(=O)c1ccc(Cl)cc1NC(=O)N(Cc1ccc(OC)cc1)C1CCN(C(C)=O)CC1	0	-	0	-	-
CCOc1ccc(CN2C[C@@H](CO)[C@H](c3ccncc3)C2)cc1	0	-	-	-	-
CC(Nc1ccc([N+](=O)[O-])cn1)c1ccc(Cl)cc1Cl (configuration not stated)	56.2µM	-	-	-	-
Cc1noc(C)c1S(=O)(=O)N1CCCCC(NC(=O)c2c[nH]c(=O)cn2)C1 (configuration not stated)	0	-	-	-	-
O=C(NCc1ccc(F)cc1)c1nc(-c2ccccc2)c2cnccn12	0	-	-	-	-
COc1cc(SC)ccc1C(=O)Nc1ccccn1	0	0	13µM	0	0
O=C1NC2c3c(I)sc(I)c3C(=O)C2O1 (configuration not stated)	?	0	11.2µM	0	0
CC(C)CCOC(=O)C(C)Oc1ccc2c(=O)c(-c3ccccc3Cl)coc2c1 (configuration not stated)	0	-	-	-	-
c1ccc(-c2ccc(-c3nc(-c4ccncc4)no3)cc2)cc1	0	0	0	0	0
CCCCNc1c(-c2ccc(OC)c(SC(C)CC)c2)nc2ccc(C)cn12 (configuration not stated)	?	?	0	0	0
Cc1nc(-c2ccc3c(c2)-c2ccccc2C3)cs1	0.32µM	-	-	-	-
